Experimental findings from PubChem BioAssay (NCATS) are described below.

Several values for one entry are separate records, joined by “and”; a condition that tells them apart may be missing. Equal values may be shown once. Records with an inconclusive call do not appear. Values without a mark were called inactive. Activity calls are given as the source filed them. The call rests on the fitted dose curve; in most records, active means well fitted curve in the direction sought with a large enough effect; inconclusive means small, poorly fitted or top-dose-only effect, or another doubt; inactive means no such curve, though single readings can be large; an effect the other way counts as inactive or inconclusive.

One test relates to MCC-26. Put plainly: qHTS assay to identify novel small-molecules to repurpose for Merkel cell carcinoma treatment (AID 1296009). Further: nearly all actives have a fitted effect of over 60% in size. Further: potency means the concentration at half of the fitted maximal effect. The following applies: MCC and control cell lines, CellTiter-Glo viability, 72 h; series mostly up to 46 µM. Summed up:
(§1)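 Cell viability, measured as CellTiter-Glo luminescence, was normalized between DMSO and no-cell wells. The cells had been exposed to 8- or 11-point compound dilutions for 72 hr at 37 degree celsius.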
(qHTS replaces the single test concentration by a dilution series.)

Another test deals with MKL-2. The description is as above. The following applies: MCC and control cell lines, CellTiter-Glo viability, 72 h; series mostly up to 46 µM. Summed up: as §1
A general note: ATP-based viability assays read luminescence as a measure of living cells.

Another test concerns UISO. The test is described as above. The following applies: MCC and control cell lines, CellTiter-Glo viability, 72 h; series mostly up to 46 µM. Summed up:
as §1

The subject of a further test is WaGa. Described as above. The following applies: MCC and control cell lines, CellTiter-Glo viability, 72 h; series mostly up to 46 µM. Summed up:
as §1

The test system of the next test is MKL-1. Described as above. The note with it: MCC and control cell lines, CellTiter-Glo viability, 72 h; series mostly up to 46 µM. In outline: as §1
The test system of the next test is C33A. Put plainly: Primary qHTS to identify gynecologic anti-cancer compounds using libraries of approved drugs and bioactive compounds (AID 1345084). Further: nearly all actives have a fitted effect of over 55% in size. The note with it: Gynecologic cancer cell panel viability, ATPlite luminescence, 48 h; series mostly up to 57.5 µM. Summed up: (§2)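 In this quantitative HTS, cell killing is estimated from loss of ATP-dependent luciferase light. Cells see five compound concentrations over a 48 h exposure.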

The test system of a further test is CASKI. The test is described as above. The note with it: Gynecologic cancer cell panel viability, ATPlite luminescence, 48 h; series mostly up to 57.5 µM. In outline: as §2
A further test deals with JEG-3. The description is as above. The note with it: Gynecologic cancer cell panel viability, ATPlite luminescence, 48 h; series mostly up to 57.5 µM. Summed up:
as §2

The test system of another test is HeLa. The test is described as above. The following applies: Gynecologic cancer cell panel viability, ATPlite luminescence, 48 h; series mostly up to 57.5 µM. Summed up: as §2
For another test, the system named is PA-1. The test is described as above. The following applies: Gynecologic cancer cell panel viability, ATPlite luminescence, 48 h; series mostly up to 57.5 µM. Summed up:
as §2

In another test the test system is Tov-21-G. The description is as above. The note with it: Gynecologic cancer cell panel viability, ATPlite luminescence, 48 h; series mostly up to 57.5 µM. Summed up: as §2
In the next test the test system is Tov112D. Described as above. The note with it: Gynecologic cancer cell panel viability, ATPlite luminescence, 48 h; series mostly up to 57.5 µM. Summed up: as §2
The next test relates to CAOV3. The test is described as above. The following applies: Gynecologic cancer cell panel viability, ATPlite luminescence, 48 h; series mostly up to 57.5 µM. Summed up:
as §2

A further test has as its system Es-2. The test is described as above. The following applies: Gynecologic cancer cell panel viability, ATPlite luminescence, 48 h; series mostly up to 57.5 µM. Summed up:
as §2

In another test the test system is Hek293T. The test is described as above. The following applies: Gynecologic cancer cell panel viability, ATPlite luminescence, 48 h, control line for the selectivity index; series mostly up to 57.5 µM. Summed up: as §2
A further test concerns OV90. The description is as above. The following applies: Gynecologic cancer cell panel viability, ATPlite luminescence, 48 h; series mostly up to 57.5 µM. Summed up:
as §2

The subject of another test is SKOV3. The test is described as above. The note with it: Gynecologic cancer cell panel viability, ATPlite luminescence, 48 h; series mostly up to 57.5 µM. In outline:
as §2

Another test has as its system NIH3T3. In words: qHTS assay to identify novel small-molecules to repurpose for Merkel cell carcinoma treatment (AID 1296009). Further: nearly all actives have a fitted effect of over 60% in size. Further: potency means the concentration at half of the fitted maximal effect. The note with it: MCC and control cell lines, CellTiter-Glo viability, 72 h; at 44.8 µM (top of the series) unless noted. Summed up: as §1
Test [1] is described as follows: Drug repurposing screens with cells derived from glioblastoma tumor samples (AID 1345199). Further: nearly all actives have a fitted effect of over 40% in size. The note with it: GBM patient neurospheres viability, ATP luminescence, 48 h. In outline:
(§3)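 Primary testing used CD133+ neurospheres from four GBM patients, seven concentrations, 48 h exposure and ATP-based viability; confirmation added three slower-growing patient lines.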

For a further test, the system named is astro. The test is described as above. The following applies: viability, ATP luminescence, 48 h; series mostly up to 45.9 µM. In outline: as §3
[2] abbreviates: at 45.9 µM (top of the series), tumour line B.
[3] abbreviates: at 45.9 µM (top of the series), tumour line D.
The mark [4] stands for this setting: at 46.1 µM (top of the series), tumour line C.
Where [5] appears, read: at 46 µM (top of the series), tumour line A.
On the % scale 0 is the no-effect control and ±100 the full control effect.

`CC1(C)SCCN(S(=O)(=O)c2ccc(OCC#CCO)cc2)[C@@H]1C(=O)NO`: the Potency result in the test with MCC-26, with MKL-2 and with UISO was “inactive” throughout.
Consider `Cc1c(CN2CCN(C(=O)C(C)C)CC2)sc2c(N3CCOCC3)nc(-c3cnc(N)nc3)nc12`, for which the Potency in the test with MCC-26 is 662 nM (active). The Potency entry in the test with WaGa was “inactive”.
Take `O=C(O)CCc1ccc(NCc2cccc(Oc3ccccc3)c2)cc1`: the Potency entry with MCC-26, in the test on C33A, in the test with CASKI and in the test on JEG-3 was “inactive” throughout. Also, the activity change, negative = cytotoxicity in the test on MKL-1 is -1.7% [at 0.00266 µM].
For `S=C(NCc1ccc2c(c1)OCO2)N1CCN(c2ncnc3c2oc2ccccc23)CC1`, the Potency result in the test on MCC-26, in the test on HeLa, in the test on JEG-3, in the test with PA-1, in the test on Tov-21-G and in the test with Tov112D was “inactive” in each case.
As to `CC(C)OC(=O)C1=CN(C(=O)c2ccc(F)c(F)c2)CC(C)(C)c2c1[nH]c1ccccc21`, the Potency result in the test with MKL-1, in the test with MKL-2, in the test with UISO, with WaGa, in the test on C33A and with CAOV3 was “inactive” each time. Further, the Potency entry in the test with CASKI, in the test on Es-2, in the test with HeLa, in the test with Hek293T, in the test with JEG-3 and in the test on OV90 was “inactive” in each case. For the same compound, the Potency entry in the test on PA-1, in the test on SKOV3, in the test with Tov-21-G and in the test on Tov112D was “inactive” each time.
Turning to `Cc1cc(C=c2sc3nc4ccccc4n3c2=O)c(C)n1-c1ccccc1`, the Potency result in the test with MKL-1, with MKL-2, in the test on UISO and with WaGa was “inactive” throughout.
`O=C(Nc1cccnc1)N1CCC(Cc2cccc(Oc3ccc(C(F)(F)F)cn3)c2)CC1`: the Potency result in the test on MCC-26, in the test with CAOV3, with HeLa and in the test with PA-1 was “inactive” in each case. The Potency in the test with MKL-2 and with UISO was 16.6 µM (active) throughout.
Consider `NS(=O)(=O)c1cc2c(cc1Cl)NC=NS2(=O)=O`, for which the Potency entry with MKL-1, with MKL-2, in the test on UISO, in the test with WaGa, in the test with C33A and with CAOV3 was “inactive” in each case. In addition, the Potency entry in the test on CASKI, with Es-2, in the test on HeLa, in the test on Hek293T, in the test on JEG-3 and in the test with PA-1 was “inactive” each time. For the same compound, the Potency entry in the test with SKOV3, in the test with Tov-21-G, in the test with Tov112D and in the test with astro was “inactive” in each case. The result in the test with NIH3T3 was inactive. The activity, negative = cell killing in test [1] (setting [2]) was -4.14%; in test [1] (setting [3]), -10.8%; in [1] (setting [4]) it was 23.2%.
With `CNCc1ccc(-c2[nH]c3cc(F)cc4c3c2CCNC4=O)cc1`, the Potency result in the test on MCC-26, in the test on MKL-1, in the test with WaGa, with C33A, in the test on CASKI and in the test on Es-2 was “inactive” each time. Also, the Potency entry in the test with HeLa, with Hek293T, with JEG-3, in the test on OV90, in the test with PA-1 and in the test with SKOV3 was “inactive” each time. Moreover, the Potency entry in the test with Tov-21-G and in the test on Tov112D was “inactive” in each case.
With `CCOc1cc(N2CCC(O)CC2)ccc1Nc1ncc2c(n1)N(C)c1ccccc1C(=O)N2C`, the Potency with MKL-1 was 3.32 µM (active); in the test with MKL-2, 2.64 µM (active); in the test with UISO, 11.8 µM (active); in the test with WaGa, 3.72 µM (active).
In the case of `CC(C)(C)NCC(O)c1ccc(O)c(CO)c1` (stereo not drawn), the Potency entry in the test on MKL-1, in the test on MKL-2, in the test with UISO, with WaGa, with C33A and in the test with CASKI was “inactive” in each case. Further, the Potency result in the test on Es-2, with HeLa, with Hek293T, with JEG-3, in the test on OV90 and in the test with PA-1 was “inactive” each time. The Potency entry with Tov-21-G, in the test with Tov112D and in the test on astro was “inactive” in each case. Besides, in the test with NIH3T3, the call was inactive. For the same compound, the activity, negative = cell killing is -3.69% in test [1] (setting [2]), -16.6% in test [1] (setting [3]), -18.1% in test [1] (setting [5]) and -6.46% in test [1] (setting [4]).
As for `CCOC(=O)N[C@@H]1CC[C@@H]2[C@@H](C1)C[C@H]1C(=O)O[C@H](C)[C@H]1[C@@H]2C=Cc1ccc(-c2cccc(F)c2)cn1`, the Potency entry in the test with MKL-1, with UISO and in the test with WaGa was “inactive” each time. For the same compound, the Potency in the test with MKL-2 was 20.9 µM (active).
Turning to `CCCCCCCc1ccc(CCc2cccc(O)c2C(=O)O)cc1`, the Potency entry with MKL-1, with MKL-2, in the test on UISO and with WaGa was “inactive” each time.
On to `CCC(C)N(C)C(=O)c1cc2ccccc2c(-c2ccccc2Cl)n1` (stereo not drawn), for which the Potency result in the test on MKL-1, in the test on MKL-2, in the test with UISO and in the test with WaGa was “inactive” in each case.
For `Cc1cnc(NC(=O)C2=C(O)c3ccccc3S(=O)(=O)N2C)s1`, the Potency result in the test with MKL-1, in the test with MKL-2, with UISO, in the test with WaGa, with C33A and in the test with CAOV3 was “inactive” each time. Also, the Potency entry in the test on CASKI, in the test with Es-2, in the test on HeLa, in the test on Hek293T, in the test with JEG-3 and in the test with OV90 was “inactive” each time. The Potency result in the test with PA-1, in the test on SKOV3, in the test on Tov-21-G, in the test on Tov112D and in the test with astro was “inactive” in each case. For the same compound, the outcome in the test with NIH3T3 was inactive. The activity, negative = cell killing is -11.1% and -5.23% in [1] (setting [2]); 7.55% and -2.79% in test [1] (setting [3]); -27.8% in test [1] (setting [5]); 4.05% and -0.835% in [1] (setting [4]).
`CCOc1cc(C=C2C(=O)N(c3ccccc3)N=C2C)cc(Cl)c1OCC(=O)OC`: the Potency entry in the test with MKL-1, in the test on MKL-2, in the test on UISO and with WaGa was “inactive” each time.
